PubChem BioAssay AID1159580 (chemical genetic matrix, 2015)
Values joined by “and” are separate entries in the source; they are usually repeats but may differ in a detail not shown here. Equal values may be shown once. Screen size: about 5,500 compounds; about 2,000 (36%) were called active. Another 18% or so got no clear call; they are omitted. Rule as the data show it: active = normalized growth mostly below about 0.91 (no sharp cut-off); inconclusive = no clear call, values can overlap the other calls; inactive = mostly above about 0.92. This is one part of the list.

Test: chemical genetic growth profiling, strain panel (AID 1159580);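 also: tested at 20 µM; growth read once vehicle control cultures reached saturation at 30 °C; 1 = growth at the plate median or of vehicle wells; lower values mean less growth of the strain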
Details: S. cerevisiae deletion strains, growth OD

Measured: normalized growth

CN1CCOC(c2ccccc2)c2ccccc2C1 (configuration not stated)
inactive: locus YAL013W, strain DEP1, active compounds read low 1.01 | locus YAL021C, strain ccr4, active compounds read low 0.949 | locus YAL026C, strain drs2, active compounds read low 0.969 | locus YAL030W, strain snc1, active compounds read low 0.976 | locus YBL061C, strain skt5, active compounds read low 0.979 | locus YBR009C, strain hhf1, active compounds read low 0.984 | locus YBR021W, strain FUR4, active compounds read low 1.07 | locus YBR023C, strain chs3, active compounds read low 0.974 | locus YBR171W, strain sec66, active compounds read low 0.976 | locus YBR229C, strain ROT2, active compounds read low 1 | locus YBR231C, strain swc5, active compounds read low 0.977 | locus YBR279W, strain paf1, active compounds read low 0.975 | locus YCL011C, strain gbp2, active compounds read low 0.966 | locus YCL016C, strain dcc1, active compounds read low 1 | locus YCL029C, strain bik1, active compounds read low 1.04 | locus YCL061C, strain MRC1, active compounds read low 0.979 | locus YCL069W, strain vba3, active compounds read low 0.984 | locus YCR088W, strain abp1, active compounds read low 0.973 | locus YDL005C, strain med2, active compounds read low 0.979 | locus YDL035C, strain GPR1, active compounds read low 1 | locus YDL040C, strain nat1, active compounds read low 0.967 | locus YDL074C, strain BRE1, active compounds read low 1.05 | locus YDL101C, strain DUN1, active compounds read low 1.02 | locus YDL134C, strain PPH21, active compounds read low 1 | locus YDL185W, strain tfp1, active compounds read low 1.02 | locus YDL192W, strain arf1, active compounds read low 1.02 | locus YDR001C, strain nth1, active compounds read low 0.974 | locus YDR069C, strain doa4, active compounds read low 0.91 | locus YDR101C, strain arx1, active compounds read low 1.01 | locus YDR137W, strain rgp1, active compounds read low 0.988 | locus YDR150W, strain NUM1, active compounds read low 0.992 | locus YDR159W, strain sac3, active compounds read low 0.916 | locus YDR162C, strain NBP2, active compounds read low 1.01 | locus YDR195W, strain ref2 0.941 | locus YDR297W, strain sur2, active compounds read low 0.985 | locus YDR318W, strain mcm21, active compounds read low 1.03 | locus YDR334W, strain swr1, active compounds read low 0.917 | locus YDR335W, strain msn5, active compounds read low 0.995 | locus YDR388W, active compounds read low 1.02 | locus YDR392W, strain spt3, active compounds read low 0.987 | locus YDR502C, strain sam2, active compounds read low 1.01 | locus YEL003W, strain gim4, active compounds read low 0.989 | locus YEL037C, strain rad23, active compounds read low 0.985 | locus YEL061C, strain CIN8 (second series), active compounds read low 0.971 | locus YEL061C, strain CIN8, active compounds read low 1 | locus YER015W, strain faa2, active compounds read low 0.992 | locus YER016W, strain bim1, active compounds read low 0.975 | locus YER110C, active compounds read low 1.02 | locus YER111C, strain swi4, active compounds read low 0.971 | locus YER155C, strain BEM2 (second series), active compounds read low 1.01 | locus YER155C, strain BEM2, active compounds read low 1.01 | locus YER167W, strain BCK2, active compounds read low 1.01 | locus YFR010W, strain ubp6, active compounds read low 0.966 | locus YGL078C, strain dbp3, active compounds read low 1.02 | locus YGL086W, strain mad1, active compounds read low 0.998 | locus YGL167C, strain pmr1, active compounds read low 0.981 | locus YGL173C, strain kem1, active compounds read low 0.958 | locus YGL227W, strain vid30, active compounds read low 0.951 | locus YGL240W, strain doc1, active compounds read low 0.977 | locus YGL248W, strain PDE1, active compounds read low 1.01 | locus YGL253W, strain hxk2, active compounds read low 0.963 | locus YGR078C, strain PAC10, active compounds read low 1.02 | locus YGR135W, strain pre9, active compounds read low 1.02 | locus YGR229C, strain SMI1, active compounds read low 0.987 | locus YGR252W, strain gcn5, active compounds read low 0.997 | locus YHR013C, strain ard1, active compounds read low 0.992 | locus YHR027C, strain rpn1, active compounds read low 0.98 | locus YHR030C, strain SLT2, active compounds read low 1 and 0.998 | locus YHR079C, strain IRE1 (second series), active compounds read low 1.02 | locus YHR079C, strain IRE1, active compounds read low 0.985 | locus YHR094C, strain hxt1, active compounds read low 1.01 | locus YHR129C, strain ARP1, active compounds read low 1.01 | locus YHR142W, strain chs7, active compounds read low 0.963 | locus YHR200W, strain rpn10, active compounds read low 1.02 | locus YIL066C, strain RNR3, active compounds read low 1.01 | locus YIL073C, strain SPO22, active compounds read low 1.06 | locus YIL125W, strain kgd1, active compounds read low 1.01 | locus YIR030C, strain dcg1, active compounds read low 1.02 | locus YJL092W, strain hpr5, active compounds read low 0.986 | locus YJL095W, strain BCK1 (second series), active compounds read low 0.975 | locus YJL095W, strain BCK1, active compounds read low 1.02 and 0.995 | locus YJL115W, strain asf1, active compounds read low 0.949 | locus YJL129C, strain trk1, active compounds read low 0.968 | locus YJL134W, strain LCB3, active compounds read low 1 | locus YJL154C, strain vps35, active compounds read low 0.95 | locus YJL164C, strain tpk1, active compounds read low 0.984 | locus YJL166W, strain qcr8, active compounds read low 0.968 | locus YJL168C, strain set2, active compounds read low 1.02 | locus YJL187C, strain SWE1 (second series), active compounds read low 1.02 | locus YJL187C, strain SWE1, active compounds read low 0.985 | locus YJR043C, strain POL32, active compounds read low 1.03 | locus YJR066W, strain TOR1, active compounds read low 0.945
